Experimental data from PubChem BioAssay AID493008 (The Scripps Research Institute Molecular Screening Center, 2010).
Screen size: about 340,000 compounds; about 800 (0.24%) were called active. This is one part of a sample in which actives are shown more often than they occur. A number with no mark means an inactive call.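 Rule for the calls: active = activation above the mean over all tested compounds plus 3 SD (cut at about 30% in these data); inactive = the rest.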

Each compound was assayed against Troponin I, cardiac muscle (Homo sapiens) + Troponin T, cardiac muscle (Homo sapiens) + Troponin C, slow skeletal and cardiac muscles (Homo sapiens) (UniProt P19429+P45379+P63316) (assay: calcium sensitizers of cardiac thin filaments – biochemical, IANBD-TnC fluorescence, EC20 calcium, primary screen (AID 493008;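 note: rise in fluorescence read as greater calcium sensitivity of cardiac thin filaments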)). Conditions: IANBD-labeled TnC RTF fluorescence at EC20 calcium; at 7.2 µM; stronger effect = higher value.

| Compound | activation |
| --- | --- |
| CN1CCc2cc3c(cc2[C@H]1[C@@H]1OC(=O)c2c1ccc1c2OCO1)OCO3 | 0.04% |
| COc1ccccc1N=C1SCCCN1C | -2.56% |
| O=C(N/N=C/c1c(O)n(Cc2ccccc2)c(=O)[nH]c1=O)c1ccccc1 | 0.31% |
| Cn1c(O)c(C=NCCCC(=O)O)c(=O)n(C)c1=O | 2.93% |
| CCCCC(=O)N/N=C/c1c(O)n(CC)c(=S)n(CC)c1=O | 93.2% (active) |
